# Bioassay records deposited in PubChem BioAssay by several laboratories.
# Shown are actives, neighbours in structure and some others; about 1.3% of the full set was active somewhere.
# ugtP null kill: growth inhibition of S. aureus ugtP deletion strain; S. aureus RN4220 ugtP deletion, OD600 growth, 16 h; growth inhibition, % (test concentration not listed); 0.54% of 330,000 active; in the data active means growth inhibition above about 68%;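 further: plate controls were untreated wells for no effect and antibiotic for full effect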
# Mtb hypoxia rep: reduces hypoxia-regulated biosensor signal in M. tuberculosis. AID 1159583. M. tuberculosis hypoxia-regulated fluorescent reporter, fluorescence. 0.1% of 300,000 active. fluorescence inhibition, % (concentration not given with the values); in the data active means fluorescence inhibition mostly above about 23%, no sharp cut-off; inactive means mostly below about 17%
# MazF activator: activators of E. coli MazEF toxin-antitoxin RNase; P0AE70; FAM/BHQ RNA-DNA oligo cleavage fluorescence, 5 h; activation, % at 20 µM; 0.32% of 350,000 active; in the data active means activation above about 50%
# PfHsp40 rescue: restores yeast growth despite PfHsp40 toxicity; S. cerevisiae expressing PfHsp40, growth rescue, ATP luminescence; growth rescue, % at 12.5 µM; 0.68% of 340,000 active; in the data active means growth rescue above about 28%, passing the limit was not always enough;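 further: yeast W303a lacking pdr1 and pdr3 grown in galactose medium; growth measured after three days at 30 °C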
# TcdB inh: blocks C. difficile toxin B glycohydrolase activity; TcdB glycohydrolase enzymatic assay, plate reader; AID 652162; inhibition, % at 9.99 µM; 0.24% of 350,000 active; in the data active means inhibition above about 10%
# Sa RN4220 lethal: S. aureus RN4220 growth inhibition; OD600, 16 h; inhibition, % (test concentration not listed); 0.33% of 330,000 active; in the data active means inhibition above about 85%;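 further: plate controls were untreated cells for no effect and reference antibiotic for full effect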
# Active calls of the source: *; / = no result shown.
SMILES,ugtP null kill,Mtb hypoxia rep,MazF activator,PfHsp40 rescue,TcdB inh,Sa RN4220 lethal
COc1ccc(/C=C/c2cc(=O)c3cc(Cl)ccc3o2)cc1,-5,6,54*,11,8,5
Cc1cc(/C=C2\SC(=S)NC2=O)c(C)n1-c1cccc(O)c1,-15,4,-16,240*,1,23
Cc1cc(Cl)ccc1OCc1n[nH]c(=S)n1C1CCCCC1,5,11,6,80*,/,6
CC(=O)Nc1cccc(-c2cc(-c3c(Cl)cccc3Cl)no2)c1,24,0,3,357*,1,1
COc1ccc(C(=O)NC(=S)Nc2ccc(CN3CCOCC3)cc2)cc1OC,42,5,3,/,2,2
O=C(C[C@@H]1C=C[C@H](NC(=O)Nc2ccc(C(F)(F)F)cc2)[C@@H](CO)O1)NCc1cccc(F)c1,/,/,/,/,0,/
COc1ccc(NC(=O)N(C)C[C@H]2Oc3c(NC(=O)c4ccc(-c5nccs5)cc4)cccc3C(=O)N([C@@H](C)CO)C[C@H]2C)cc1,/,/,/,/,1,/
C[C@H]1CN([C@@H](C)CO)C(=O)c2cc(C#CCN(C)C)cnc2O[C@H]1CN(C)S(C)(=O)=O,/,/,/,/,0,/
O=C(COc1ccc(Cl)cc1)N(Cc1ccccc1)c1nc(-c2ccccc2)cs1,13,3,-6,0,/,4
Cc1noc(C)c1NC(=O)Nc1ccc2c(c1)C(=O)N([C@@H](C)CO)C[C@H](C)[C@@H](CN(C)Cc1ccccc1)OCCCC[C@@H](C)O2,/,/,/,/,0,/
O=[N+]([O-])c1cccc(C=NNC2=NCCCCC2)c1,3,13,/,/,/,3
Cc1ccnc2nc(C(=O)Nc3nc4ccccc4s3)nn12,4,53*,5,0,1,1
O=C(Cc1cccnc1)N1CC(=O)N2[C@H](C1)[C@@H](c1ccc(C#CC3CCCC3)cc1)[C@@H]2CO,/,/,/,/,-1,/
COc1ccc(-n2nnnc2S(=O)(=O)Cc2ccc(C(=O)O)cc2)cc1,95*,/,1,0,/,38
CCCNC(=O)C[C@H]1CC[C@H]2[C@@H](COc3ccc(NC(=O)c4ccc(Cl)cc4)cc3C(=O)N2C)O1,/,/,/,/,0,/
CCOc1ccc(-c2cc(C(=O)NN=Cc3ccc(O)cc3)c3ccccc3n2)cc1,15,13,/,/,/,-8
Cc1ccc(Oc2c(CO)c(-c3ccccc3)nn2C)cc1,2,-3,-5,0,12*,7
O=[N+]([O-])c1ccc(-n2cnc3ccccc32)c([N+](=O)[O-])c1,32,42*,1,1,2,57
O=C(COC(=O)Cc1ccsc1)NNC(=O)c1ccccc1,/,/,4,-1,0,/
Nc1nonc1-n1nnc(C(=O)NN=C/C=C/c2ccccc2)c1CSC1=NCCS1,0,15,/,/,/,5
O=C(CCN1CCOCC1)N/N=C/c1cc(Br)cc(Br)c1O,/,/,3,40*,-16,/
CCCNC(=O)Nc1ccc2c(c1)C(=O)N(C)[C@H]1CC[C@H](CC(=O)NC3CCC3)O[C@@H]1CO2,/,/,/,/,14*,/
CN1C(=O)c2cc(NC(=O)C3CC3)ccc2OC[C@@H]2O[C@H](CC(=O)NCCc3ccncc3)CC[C@H]21,/,/,/,/,1,/
COc1cc(C=NNC(=O)Cn2nnc3ccccc32)ccc1O,8,5,/,/,/,5
COC(=O)C1=NN(C(=O)c2cccc(Br)c2)C(O)(c2ccc(Cl)cc2)C1 (configuration not stated),-11,0,-10,494*,1,22
SMILES,ugtP null kill,Mtb hypoxia rep,MazF activator,PfHsp40 rescue,TcdB inh,Sa RN4220 lethal
Cc1ccc(NC(=S)Nc2ccc(Cl)c(Cl)c2)c(OC(F)F)c1,100*,7,0,1,0,100*
COc1ccc(-c2cc(-c3ccc(C)cc3)n[nH]2)c(O)c1,-1,0,3,3,2,1
CCCC(=O)Nc1ccc2c(c1)C(=O)N(C)C[C@H](OC)[C@H](C)CN(C(=O)c1cnccn1)[C@@H](C)CO2,/,/,/,/,0,/
COC(=O)Cc1ccc(NC(=S)NCc2ccc(OC)cc2)cc1,2,2,6,1,23*,2
COc1cccc(C=NNC(=O)c2nnn(-c3nonc3N)c2C(C)C)c1,-5,0,/,/,/,1
COc1ccc(N/C=C2\C(=O)CCc3c2oc2cc(Cl)c(O)c(Cl)c32)cc1,1,11,120*,0,1,11
Fc1ccc(C=NNC(=S)Nc2cccnc2)cc1F,5,10,/,/,/,5
COc1ccccc1-[n+]1c(C)cc(/C=C2\Sc3ccccc3N2C)cc1C,100*,/,-199,-1,5,100*
O=C(Cc1ccncc1)NCC[C@@H]1CC[C@H](NC(=O)C2CCCCC2)[C@@H](CO)O1,/,/,/,/,0,/
CCOC(=O)CSc1nc2cc(C)ccc2cc1C#N,5,-2,628*,1,/,6
Nc1ccc(S(=O)(=O)Nc2ncccn2)cc1,9,15,-4,0,1,3
CC(C)c1cc(C(=O)OCC(=O)NC(=O)NCc2ccco2)c(O)c(C(C)C)c1,94*,-4,1,0,2,-7
Oc1ccc2c3c1O[C@H]1c4oc5ccccc5c4C[C@@]4(O)[C@@H](C2)N(CC2CC2)CC[C@]314,/,/,16,34*,-2,/
Cn1c(COc2ccc3ccccc3c2)nnc1SCC(=O)OC1CCCCC1,-17,2,-16,49*,/,-2
O=[N+]([O-])c1ccc(O)c(C=Nc2ccc3c(c2)OCCO3)c1,74,3,0,2,/,92*
CC1=CC(=O)C=C(C)C1=NOS(=O)(=O)c1ccccc1,12,/,-6,335*,/,4
CC(Sc1nnc(-c2cccs2)n1Cc1ccccc1)C(=O)NCc1ccc2c(c1)OCO2 (configuration not stated),-11,0,64*,0,/,-14
COC(=O)Nc1ccc(S(=O)(=O)NNC(=O)c2c(O)c3ccccc3[nH]c2=O)cc1,10,-5,3,52*,0,2
CCC(=O)Nc1ccc2c(c1)C(=O)N(C)C[C@H](OC)[C@@H](C)CN(C(=O)COC)[C@H](C)CO2,/,/,/,/,-1,/
O=C(NN=Cc1ccc(-c2cccc(C(F)(F)F)c2)o1)c1ccccc1Br,90*,6,/,/,/,11
O=C1CCCC(=NNC(=O)c2ccc(NS(=O)(=O)c3cccs3)cc2)C1,2,2,/,/,/,3
CCN1[C@H](C(=O)NCc2ccc(F)cc2)[C@@H](CO)[C@@H]2Cn3c(ccc(-c4ccccc4OC)c3=O)[C@@H]21,/,/,/,/,-1,/
COc1cc(C=NNC(=O)C2(O)c3ccccc3-c3ccccc32)ccc1O,-4,3,/,/,/,1
c1ccc(-c2nc3nonc3nc2-c2ccccc2)cc1,98*,-8,4,13,/,97*
